HT1080-NT tox: kills 2HG-producing HT-1080-NT fibrosarcoma cells | Potency, µM (top dose mostly 46.1 µM), for inactives: at the highest dose activity, negative = less viability, hits mostly cytotoxic | 1.6% of 360,000 active | HT-1080-NT fibrosarcoma viability, CellTiter-Glo ATP luminescence, 48 h;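 note: NT is the 2HG producing partner of a matched IDH1 knockdown line; potency is the fitted concentration of half-maximal effect; 0% = DMSO-treated cells and -100% = media-only wells without cells; nearly all actives have a fitted effect of over 55% in size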
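Read-out is CellTiter-Glo luminescence after 10 minutes at room temperature, following 48 hours' compound treatment of HT-1080-NT cells (750 cells/well, RPMI, 5% FBS, 37 degrees C).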
HT1080 IDH1KD tx: HT-1080 IDH1 knockdown cell toxicity (counter line); HT-1080 IDH1 knockdown viability, ATP luminescence, 48 h; Potency, µM (doses to about 46.1 µM), for inactives: at the top dose activity, negative = toxicity, most hits filed as cytotoxic; 2% of 360,000 active;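 note: potency is the fitted concentration of half-maximal effect; 0% = DMSO wells and -100% = cell-free medium wells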
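After a 2 h attachment period, IDH1KD HT-1080 cells took pin-transferred compound for 48 h at 37 °C; ATP-based luminescence after 10 min room-temperature reagent incubation reported viability.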
TDP1 cell noCPT: qHTS for Inhibitors of human tyrosyl-DNA phosphodiesterase 1 (TDP1): qHTS in cells in absence of CPT | DT40 Tdp1-/- hTDP1 cells, no CPT, ATP luminescence, 48 h | Potency, µM (highest dose often 46.2 µM), for the others: top-dose activity change, negative = growth inhibition, usual class: inhibitors | 15% of 420,000 active | AID 686978, 2013; note: potency is the fitted concentration of half-maximal effect; nearly all actives have a fitted effect of over 55% in size
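Stably hTDP1-transfected Tdp1-null chicken DT40 cells were treated with library compounds minus camptothecin and grown for at least 48 hr at 37 °C, after which cellular ATP was quantified by luminescence.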
IL1B secr inh: inhibitors of inflammasome signaling (IL-1 beta secretion) | THP-1 LPS/ATP IL-1B secretion, AlphaLISA, 16 h; stronger effect = lower value | AID 743279 | activity change, % at 57.5 µM | 4.7% of 360,000 active; in the data active = activity change below about -50%; inconclusive = mostly about -30% to -49%
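THP-1 cells pretreated 1 hr with compounds (up to 57.5 uM final), then stimulated with LPS (250 ng/mL final) plus ATP (1.25 mM final); secreted IL-1B measured by AlphaLISA after 16 hr, decreased signal indicating inhibition.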
ELG1 repair inh: blocks ELG1-dependent DNA repair in HEK293T cells; HEK293T ELG1-luciferase reporter, luminescence, 16 h; DNA damage induced by 5-fluorouridine; Potency, µM (doses to about 46.1 µM), inactives show at the highest dose activity change, negative = inhibition, hits mostly inhibitors; AID 504467; 2.3% of 330,000 active; note: potency is the fitted concentration of half-maximal effect; nearly all actives have a fitted effect of over 55% in size
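In this reporter screen, reduction of luminescence relative to DMSO vehicle indicated activity. Compounds and 5-fluorouridine were added together to 2,000 cells per well, incubated for 16 hr at 37 °C, then developed with ONE-Glo.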
TDP1 cell CPT: DT40-hTDP1 cell growth loss with CPT. chicken DT40 Tdp1-/-;hTDP1 cells + 20 nM CPT, ATP luminescence, 48 h. Potency, µM (series often up to 46.2 µM), without a hit: at the top dose activity change, negative = growth inhibition, usual class: inhibitors. 12% of 420,000 active; note: potency is the fitted concentration of half-maximal effect; nearly all actives have a fitted effect of over 55% in size
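Chicken DT40 Tdp1-/- cells complemented with human TDP1, 400 cells/well, exposed to compounds plus 20 nM camptothecin for at least 48 h at 37 C; viability read as ATP content by CellTiter-Glo luminescence.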
Numbers without * were called inactive. An excerpt weighted towards active compounds, which were near 19% of everything screened. Unless noted, calls come from the whole dose curve; as a rule, active = well fitted curve in the direction sought with a large enough effect; inconclusive = small, poorly fitted or top-dose-only effect, or another doubt; inactive = no such curve, though single readings can be large; an effect the other way counts as inactive or inconclusive. Unless noted, % is set by controls: 0 for no effect and ±100 for the full control effect.

How did Cc1ccc2c(c1)c1c(n2C)-c2[nH]ncc2CC1 do in these assays?
HT1080-NT tox: -18%; HT1080 IDH1KD tx: 0%; TDP1 cell noCPT: inconclusive; IL1B secr inh: -21; ELG1 repair inh: inconclusive; TDP1 cell CPT: inconclusive

How did CNC(=O)COc1ccc(S(=O)(=O)N2CCCC2)cc1 do in these assays?
HT1080-NT tox: -1%; HT1080 IDH1KD tx: -6%; TDP1 cell noCPT: inconclusive; IL1B secr inh: 9; ELG1 repair inh: 10%; TDP1 cell CPT: 29µM*

Results for O=C1C(=O)N(CCN2CCOCC2)C(c2ccccn2)/C1=C(/O)c1ccc(F)cc1 (stereo unspecified) ?
HT1080-NT tox: 10%; HT1080 IDH1KD tx: 8%; TDP1 cell noCPT: 23µM*; IL1B secr inh: 21; ELG1 repair inh: 0%; TDP1 cell CPT: inconclusive

Results for O=C(CSc1n[nH]c(-c2ccncc2)n1)Nc1ccccc1 ?
HT1080-NT tox: -1%; HT1080 IDH1KD tx: 4%; TDP1 cell noCPT: -8%; IL1B secr inh: 15; ELG1 repair inh: -3%; TDP1 cell CPT: 2%

Results for CCOc1ccc(NC(=O)c2sc3nc(-c4ccc(OC)cc4)cn3c2C)cc1 ?
TDP1 cell noCPT: 7.3µM*; TDP1 cell CPT: 16µM*

How did CCC(=O)Nc1ccccc1-c1nc2ccccc2n(CC(=O)c2ccc(C)cc2)c1=O do in these assays?
TDP1 cell noCPT: -17%; TDP1 cell CPT: 14%

What do the screens show for `OC[C@@H]1CN(Cc2ccc(-c3ccccc3)cc2)C[C@H](n2cnc3c(NCc4ccco4)ncnc32)O1`?
HT1080-NT tox: 21µM*; HT1080 IDH1KD tx: 18µM*; TDP1 cell noCPT: 9.2µM*; IL1B secr inh: -24; TDP1 cell CPT: 9.2µM*

How did CCc1cc2c(COC(=O)c3cccc(S(C)(=O)=O)c3)cc(=O)oc2cc1O do in these assays?
HT1080-NT tox: inconclusive; HT1080 IDH1KD tx: -14%; TDP1 cell noCPT: inconclusive; IL1B secr inh: 50; ELG1 repair inh: inconclusive; TDP1 cell CPT: inconclusive

What do the screens show for `O=C(C1=C[C@@H](c2ccc(Br)cc2)C[C@@H](OCCCCO)O1)N1CCN(Cc2ccccc2)CC1`?
HT1080-NT tox: -20%; HT1080 IDH1KD tx: -25%; TDP1 cell noCPT: 5.8µM*; IL1B secr inh: -6; ELG1 repair inh: inconclusive; TDP1 cell CPT: 6.5µM*

What do the screens show for `CSc1nc2ccccc2cc1/C=C(\C#N)c1ccc(Cl)c(Cl)c1`?
HT1080-NT tox: -5%; HT1080 IDH1KD tx: -6%; TDP1 cell noCPT: inconclusive; IL1B secr inh: -20; ELG1 repair inh: 8%; TDP1 cell CPT: inconclusive

How did COc1ccc(CNc2cccnc2Cl)cc1 do in these assays?
HT1080-NT tox: 1%; HT1080 IDH1KD tx: 6%; TDP1 cell noCPT: -35%; IL1B secr inh: -11; TDP1 cell CPT: 2%

What do the screens show for `Cc1ccc(NS(=O)(=O)c2ccc3c(c2)CC(C)N3C(=O)C2CCC2)cc1Cl` (stereo unspecified)?
TDP1 cell noCPT: 10µM*; TDP1 cell CPT: 16µM*

What do the screens show for `Cc1nc(SCC(=O)N2CCOCC2)c2c(=O)n(C)c(=O)n(CC(C)C)c2n1`?
HT1080-NT tox: 2%; HT1080 IDH1KD tx: 1%; TDP1 cell noCPT: -8%; IL1B secr inh: 29; ELG1 repair inh: inconclusive; TDP1 cell CPT: 1%

Results for CCN(CC(=O)Nc1ccc(NC(C)=O)cc1)C(=O)CCCN1C(=O)c2ccccc2C1=O ?
HT1080-NT tox: 3%; HT1080 IDH1KD tx: 6%; TDP1 cell noCPT: -7%; IL1B secr inh: 13; ELG1 repair inh: 8%; TDP1 cell CPT: -19%

Screens deposited in PubChem by National Center for Advancing Translational Sciences (NCATS).
